Pol iota inh: inhibitors of human DNA polymerase iota | Potency, µM (titrated, usually from 115 µM), actives largely listed as inhibitors | Q9UNA4 | AID 588590 | hit rate 1% among 390,000 | Pol iota fluorescent replication assay, 10 min
Target sequence (Q9UNA4 whole entry, looked up): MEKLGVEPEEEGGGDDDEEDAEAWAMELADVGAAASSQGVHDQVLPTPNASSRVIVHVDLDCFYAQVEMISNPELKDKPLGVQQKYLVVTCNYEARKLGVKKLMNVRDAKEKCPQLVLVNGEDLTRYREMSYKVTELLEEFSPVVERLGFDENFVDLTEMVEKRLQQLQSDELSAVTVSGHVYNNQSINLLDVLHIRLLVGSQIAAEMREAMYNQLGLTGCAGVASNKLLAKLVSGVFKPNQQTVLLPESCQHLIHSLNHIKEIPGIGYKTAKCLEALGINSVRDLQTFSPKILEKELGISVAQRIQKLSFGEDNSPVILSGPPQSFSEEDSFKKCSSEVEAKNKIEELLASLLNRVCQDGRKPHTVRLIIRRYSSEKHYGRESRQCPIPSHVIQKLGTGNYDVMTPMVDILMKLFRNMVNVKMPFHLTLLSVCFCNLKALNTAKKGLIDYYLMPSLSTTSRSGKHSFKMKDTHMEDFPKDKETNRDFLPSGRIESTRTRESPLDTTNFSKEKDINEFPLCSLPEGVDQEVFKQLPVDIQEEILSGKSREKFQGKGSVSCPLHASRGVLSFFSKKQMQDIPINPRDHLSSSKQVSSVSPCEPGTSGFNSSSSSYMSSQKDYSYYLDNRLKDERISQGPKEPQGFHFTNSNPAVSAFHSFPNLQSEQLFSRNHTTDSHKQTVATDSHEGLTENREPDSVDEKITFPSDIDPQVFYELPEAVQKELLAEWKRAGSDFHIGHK
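Fluorescent replication assay read twice, at 0 min and 10 min after adding 50 nM (final) substrate. Enzyme (10 nM) and compounds were first incubated 15 min at room temperature; enzyme-free buffer wells were negative controls.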
POLK inh: blocks human DNA polymerase kappa activity; purified Pol kappa, fluorescent DNA synthesis assay, 10 min; hit rate 0.53% among 400,000; Q9UBT6; Potency, µM (highest dose often 107 µM), most hits filed as inhibitors
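50 nM final substrate added after 15 min RT preincubation of 10 nM Pol kappa with compound; fluorescence read at 0 and 10 min.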
APE1 inh: APE1 (human) endonuclease inhibition; recombinant APE1, TAMRA/BHQ-2 abasic DNA cleavage fluorescence; Potency, µM (series often up to 65.8 µM), actives largely listed as inhibitors; hit rate 0.35% among 350,000; also: nearly all actives have a fitted effect of over 55% in size
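Incision of a quenched TAMRA/BHQ-2 THF abasic-site duplex (50 nM) by 0.75 nM APE1, after 15 min compound preincubation, measured as fluorescence increase over three 60 s reads. Values normalized to buffer, DMSO and NSC13755 control wells.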
POLB inh: DNA polymerase beta (human) inhibition. P06746. Pol beta primer extension/strand displacement, fluorescence kinetic. Potency, µM (doses to about 114 µM), hits mostly inhibitors. hit rate 1.3% among 340,000
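Pol beta (10 nM) and compounds were preincubated 15 min at room temperature, then 50 nM substrate (final) started primer extension/strand displacement. Reads were taken at 0 and 10 min; concentration-response data were fitted to a four-parameter Hill equation.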
L3MBTL1 inh: blocks human L3MBTL1. Q9Y468. AlphaScreen L3MBTL1–H3K9me1 peptide binding. Potency, µM (series often up to 57.1 µM), most hits filed as inhibitors. hit rate 0.66% among 230,000; also: nearly all actives have a fitted effect of over 60% in size
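AlphaScreen proximity signal between nickel-chelate acceptor and streptavidin donor beads (final 10 ug/mL) reports binding of 50 nM L3MBTL1 to 75 nM biotin-H3 K9me1 peptide; complex incubated with compounds 30 min at room temperature; cefsulodin titration as control.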
Pol eta inh: blocks human DNA polymerase eta activity. Potency, µM (top dose mostly 114 µM), actives largely listed as inhibitors. AID 588591. hit rate 1.2% among 390,000. Q9Y253. recombinant Pol eta, fluorescent DNA replication assay
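Pol eta at 10 nM preincubated with compounds 15 min at room temperature; reaction started with fluorescent substrate (50 nM final) and read kinetically at 0 and 10 min.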
Each line names hits and unclear results; the compound was inactive in the other large screens. In the library only some 2.5% were active in any assay of this set; here they are far more common. Calls follow the shape of the dose curve; as a rule, active = well fitted curve in the direction sought with a large enough effect; inconclusive = small, poorly fitted or top-dose-only effect, or another doubt; inactive = no such curve, though single readings can be large; an effect the other way counts as inactive or inconclusive.

CCOc1cc(C2CC(=O)N3CN(C4CCCCC4)CSC3=C2C#N)ccc1O (configuration not stated)	Pol iota inh 35µM
O[C@H]1CN(CC2CCCCC2)[C@@H](c2ccc(Cl)cc2)C[C@@H]1n1cc(-c2ccc(F)cc2)nn1	none (no result: Pol iota inh, POLK inh, APE1 inh, POLB inh, L3MBTL1 inh)
Cc1ccc(-n2c(C)cc(/C=N/NC(=O)CC3(C)OCCO3)c2C)c(C)c1	Pol iota inh inconclusive
COc1ccc(CN2CCC(Oc3cc(C(=O)NC4CC4)ccc3OC)CC2)c(O)c1	Pol iota inh 79µM, POLK inh inconclusive (no result: L3MBTL1 inh)
O=C1C(=Cc2cccn2-c2ccccc2)C(=O)c2ccccc21	Pol eta inh inconclusive
O=C(Nc1nnc(SCc2ccc(F)cc2)s1)C1Cc2ccccc2CN1C(=O)c1ccco1 (configuration not stated)	Pol iota inh inconclusive, POLK inh inconclusive, Pol eta inh 22.4µM
O=C(Nc1nnc(C2CC2)s1)C1Cc2ccccc2CN1S(=O)(=O)c1cccs1 (configuration not stated)	POLK inh inconclusive, POLB inh 11.2µM, L3MBTL1 inh inconclusive, Pol eta inh 7.08µM
CCOC(=O)C1CCN(c2nc(-c3ccc(Br)cc3)cs2)CC1	none (no result: Pol iota inh, POLK inh, POLB inh, L3MBTL1 inh, Pol eta inh)
O=C1c2ccccc2C(=O)c2c(Nc3ccc(CCO)cc3)ccc(O)c21	Pol iota inh inconclusive, L3MBTL1 inh 5.6µM
Cc1ccc(OCC(=O)c2ccc(Cl)s2)c([N+](=O)[O-])n1	Pol iota inh inconclusive, POLK inh inconclusive, APE1 inh inconclusive, POLB inh 25µM, Pol eta inh inconclusive
Cc1c(NC(=O)COC(=O)C2=COCCO2)cccc1[N+](=O)[O-]	none (no result: POLB inh)
C=C(c1ccc2ccccc2n1)c1cccs1	none (no result: APE1 inh, POLB inh, L3MBTL1 inh, Pol eta inh)
COc1cc(OC)c2ccc(=O)oc2c1C(CC(=O)N1CCCCC1)c1ccc2c(c1)OCO2 (configuration not stated)	Pol iota inh 89µM, POLK inh inconclusive (no result: POLB inh, L3MBTL1 inh, Pol eta inh)
CC(=O)N1CCC(=NNC(=O)CSc2cc(C)c(Br)cc2C)CC1	none
Cc1[nH]c2ccc(C(=O)O)cc2c1C	Pol iota inh inconclusive, APE1 inh inconclusive (no result: L3MBTL1 inh)
COc1cc(OC)c2ccc(=O)oc2c1C(CC(=O)N1CCCC(C)C1)c1ccc2c(c1)OCO2 (configuration not stated)	Pol iota inh inconclusive, POLK inh inconclusive, APE1 inh inconclusive, POLB inh 40µM, Pol eta inh 40µM (no result: L3MBTL1 inh)
O=C(CSc1nnc(CNC(=O)c2c(F)cccc2Cl)o1)NC1CCCC1	none (no result: L3MBTL1 inh)
CN(C(=O)CCCN1CCCC1=O)C1CCCN(Cc2ccccc2F)C1 (configuration not stated)	POLB inh inconclusive (no result: L3MBTL1 inh)
Cc1ccc(OCCn2nnc3sc4c(c3c2=O)CCC(C(C)(C)C)C4)cc1 (configuration not stated)	POLB inh 22µM (no result: APE1 inh, L3MBTL1 inh, Pol eta inh)
COc1cc(OC)c2c(-c3ccccc3)cc(=O)oc2c1C(CC(=O)N1CCCC1)c1ccc2c(c1)OCO2 (configuration not stated)	Pol iota inh 79µM, POLK inh inconclusive, APE1 inh inconclusive, POLB inh 50µM (no result: L3MBTL1 inh)
Cc1cccc(OCCCCn2nnc3sc4c(c3c2=O)CCC(C)C4)c1 (configuration not stated)	Pol iota inh inconclusive, POLB inh 14µM (no result: APE1 inh, L3MBTL1 inh, Pol eta inh)
Cc1ccc(OCC(=O)N/N=C/C=C/c2ccco2)cc1	Pol iota inh 16µM, POLK inh inconclusive, L3MBTL1 inh inconclusive, Pol eta inh 18µM
COc1ccc(NC(=O)CSc2nc(-c3ccco3)nc3cc(=O)[nH]n23)cc1Cl	Pol iota inh 79µM, Pol eta inh inconclusive (no result: L3MBTL1 inh)
COc1ccc(-c2ccc(/C=C3/C(=N)N4C(C)=CSC4=NC3=O)o2)c([N+](=O)[O-])c1	Pol iota inh 18µM, POLK inh inconclusive, POLB inh inconclusive, Pol eta inh inconclusive
COc1ccc2nc(NC(=O)CS(=O)(=O)c3ccc(C)cc3)sc2c1	none (no result: L3MBTL1 inh)
COc1cc(OC)c(NC(=O)c2c(C)oc3nc(C)nc(N4CCOCC4)c23)cc1Cl	none (no result: APE1 inh, L3MBTL1 inh)
N[C@@H](Cn1ccc(=O)n(Cc2ccccc2C(=O)O)c1=O)C(=O)O	none (no result: Pol iota inh, POLB inh, L3MBTL1 inh, Pol eta inh)
O=C(Nc1nnc(C2CC2)s1)C1Cc2ccccc2CN1C(=O)c1ccco1 (configuration not stated)	Pol iota inh 28.2µM, POLB inh 7.94µM, L3MBTL1 inh inconclusive, Pol eta inh inconclusive
COc1ccc(C(=O)NC2CC2)cc1OC1CCN(Cc2cc(C)c(C)cc2C)CC1	none (no result: L3MBTL1 inh)
Oc1cccc2c(CC(O)c3c[nH]c4ccccc34)ccnc12 (configuration not stated)	none (no result: APE1 inh, POLB inh, L3MBTL1 inh, Pol eta inh)
Cc1cc(=O)oc2c(C)c(OC(C)C(=O)NC(Cc3c[nH]c4ccc(O)cc34)C(=O)O)ccc12 (configuration not stated)	Pol iota inh inconclusive
O=C1NC(c2ccccc2Cl)=N/C1=C/c1ccco1	Pol iota inh 28µM, POLK inh inconclusive, POLB inh inconclusive
CC(/C=N/n1c(-c2ccc(C)cc2)n[nH]c1=S)=C\c1ccco1	Pol eta inh inconclusive
O=C(COc1ccc(-c2ccccc2)cc1)NNC(=O)Nc1ccc(F)cc1F	POLB inh 8.9µM, Pol eta inh inconclusive (no result: L3MBTL1 inh)
COc1ccc(NC(=O)CSc2nc(-c3ccccc3)nc3cc(=O)[nH]n23)cc1	Pol iota inh inconclusive, POLK inh inconclusive, POLB inh 25µM (no result: APE1 inh, L3MBTL1 inh)
O=C1CC(c2ccco2)CC(O)=C1C=NCC1CCNCC1 (configuration not stated)	APE1 inh 32µM
O=C(Nc1nc(-c2cccs2)c(C(=O)C(F)(F)F)s1)c1ccccc1	Pol iota inh 89.1µM, POLK inh inconclusive, Pol eta inh inconclusive
S=c1[nH]nc(-c2ccccn2)n1/N=C/c1ccco1	Pol iota inh inconclusive, POLK inh inconclusive, L3MBTL1 inh 20µM
Cc1cc(/C=C2/C(=O)NN(c3ccccc3)C2=O)c(C)n1-c1cccc(O)c1	Pol iota inh 56µM, POLB inh inconclusive, L3MBTL1 inh inconclusive, Pol eta inh inconclusive
Cc1ccc(NC(=O)CN2C(=O)S/C(=C\c3cc(C)n(-c4cccc(C(=O)O)c4)c3C)C2=O)cc1	Pol iota inh inconclusive, POLB inh 45µM, Pol eta inh 56µM
O=C(CCl)Nc1nc(-c2ccco2)c(-c2ccco2)s1	Pol iota inh inconclusive, APE1 inh inconclusive, POLB inh inconclusive, Pol eta inh 12.6µM
Cc1ccc(NC(=O)CN2C(=O)S/C(=C\c3cc(C)n(C)c3C)C2=O)cc1	none
CCCOc1ccc(C(=O)N(Cc2ccco2)Cc2ccco2)cc1	Pol eta inh inconclusive (no result: APE1 inh, L3MBTL1 inh)
CCCN(CCC)CCCNC(=O)c1cc2c(-c3ccc(Cl)cc3)nn(C)c2s1	POLB inh 20µM (no result: APE1 inh, L3MBTL1 inh)
CCn1c(SCC(=O)N(C)c2ccccc2)nc2c([nH]c3ccccc32)c1=O	none (no result: L3MBTL1 inh)
Cc1cc(C)nc(S/C=C/C(=O)c2ccccc2F)n1	Pol iota inh 4.5µM, APE1 inh inconclusive

Bioassay records: PubChem BioAssay, National Center for Advancing Translational Sciences (NCATS)
